High-throughput results from PubChem BioAssay.
Wee1 stabilizer: inhibitors of human Wee1 degradation. 220,000 compounds, 1.2% hits. HeLa Luc-Wee1K328M stability, luciferase luminescence; 100% = proteasome inhibitor MG132 effect. AID 1321. reporter increase, % at 5 µM;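 active means activation above the mean of all tested compounds plus 3 SD, set per screening run, cut at about 8.8% in these data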;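 further: cells exposed to compound for 20 h before luminescence read; 0% = DMSO alone and 100% = MG132 at 30 µM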
Target sequence (P30291 whole entry K328M): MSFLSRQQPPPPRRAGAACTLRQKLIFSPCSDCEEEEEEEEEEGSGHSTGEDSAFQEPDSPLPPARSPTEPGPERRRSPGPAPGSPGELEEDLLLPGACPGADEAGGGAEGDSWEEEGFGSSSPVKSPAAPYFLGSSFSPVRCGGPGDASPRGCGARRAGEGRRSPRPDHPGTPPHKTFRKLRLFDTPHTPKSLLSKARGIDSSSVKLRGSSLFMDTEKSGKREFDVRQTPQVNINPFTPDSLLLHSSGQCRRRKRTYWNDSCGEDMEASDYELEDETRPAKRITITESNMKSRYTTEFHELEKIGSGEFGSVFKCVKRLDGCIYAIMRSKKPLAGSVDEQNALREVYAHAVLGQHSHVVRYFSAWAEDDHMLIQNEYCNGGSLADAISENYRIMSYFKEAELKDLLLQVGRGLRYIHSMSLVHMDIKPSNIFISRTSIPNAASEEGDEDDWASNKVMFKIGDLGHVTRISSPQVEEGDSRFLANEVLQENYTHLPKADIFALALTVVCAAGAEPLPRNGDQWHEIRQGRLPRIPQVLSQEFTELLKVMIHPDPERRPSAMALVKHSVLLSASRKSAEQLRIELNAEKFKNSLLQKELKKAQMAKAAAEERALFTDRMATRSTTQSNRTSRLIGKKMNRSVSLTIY
p47phox inh: blocks human p47phox regulatory protein of NADPH oxidases | AID 1274 | p47phox/p22phox peptide binding, fluorescence polarization, 2 h | inhibition, % at 24.7 µM | 220,000 compounds, 0.53% hits | P14598;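 active means inhibition above about 30%, limit read from the data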;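 further: 0% = p47phox with labelled peptide and 100% = labelled peptide alone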
PGE2 EP2 inh: inhibitors of human EP2 prostaglandin E2 receptor | inhibition, % at 25 µM | P43116 | 260,000 compounds, 0.52% hits | C6 glioma cells expressing human EP2, cAMP TR-FRET; cells stimulated with saturating PGE2 | AID 1422;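 active means percent inhibition above 40 after rounding to a whole number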;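 further: rat C6 glioma host cells with rolipram phosphodiesterase inhibitor present; the protocol text gives 20 µM as final concentration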
EP2 mod: modulators of human EP2 prostaglandin E2 receptor; EP2-expressing cells, cAMP HTRF FRET, PGE2 co-stimulation; induction, % at 25 µM; 260,000 compounds, 0.83% hits; AID 940;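 active means compounds whose cAMP rise, as percent of the full-agonist control response, exceeds 60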;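 further: rat C6 glioma line stably carrying human EP2 under a CMV promoter; the protocol text gives 20 µM as final concentration; 100% = response of wells given 1 µM PGE2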
HSV replic up: increases HSV replication in cells; HSV replication augmentation in cells, fold increase; maximum fold increase; 220,000 compounds, 0.005% hits; AID 1956; in the data active means maximum fold increase above about 1.5; inconclusive means no clear call, values can overlap the other calls; tested in PC3 cells
Furin inh: human furin inhibition; P09958; purified furin, fluorogenic substrate cleavage; AID 463115; inhibition, % at 20 µM or 30 µM; 220,000 compounds, 0.061% hits; in the data active means inhibition above about 25%
Numbers without * were called inactive; i = inactive; ? = inconclusive; / = no result shown; ! = a repeat was not active. The list is not random: actives were taken first. Their share in the collection is about 2.8%.

SMILES	Wee1 stabilizer	p47phox inh	PGE2 EP2 inh	EP2 mod	HSV replic up	Furin inh
O=C(c1ccc(S(=O)(=O)NCC2CCCO2)cc1)N1CCN(c2cccc(Cl)c2)CC1 (centres undefined)	0.5	0.3	10.8	-24.0	i	-32.8
O=C(NCc1ccccn1)C(=O)C1C(=O)Nc2ccccc21 (centres undefined)	9.5*	38.6*	6.0	0.3	i	-16.1
Cc1c(C(=O)N(C)C)sc(NC(=O)c2cccc([N+](=O)[O-])c2)c1C#N	10.2*	-2.8	5.7	12.0	i	-16.9
O=C(c1cccc(Cl)c1)N1N=C(C(F)(F)F)CC1(O)C1CCCCC1 (centres undefined)	/	/	11.2	85.3*	/	/
CCSc1ccccc1C(=O)Nc1nncs1	0.9	-4.1	11.4	13.0	i	26.7*
N=C1C(c2ccccc2)=C(O)CN1c1cccc(S(=O)(=O)NCc2ccco2)c1	9.2*	-8.7	6.4	-15.5	i	-14.5
CCCOc1ccc(/C(O)=C2/C(=O)C(=O)N(CCCn3ccnc3)C2c2ccco2)cc1 (centres undefined)	4.3	-7.4	9.3	19.1	i	-2.8
COc1ccc(C(=O)Nc2sc(C(=O)N(C)C)c(C)c2C#N)cc1[N+](=O)[O-]	-0.7	6.7	16.3	0.7	i	-7.5
NC(=O)CCS(=O)(=O)c1ccccc1	-1.2	-12.4	10.2	43.2	i	-30.7
COc1cccc(C2(O)CCC3CN(C(C)=O)CC32)c1 (centres undefined)	/	/	3.7	4.2	/	/
CNc1nc(-c2c[nH]c3ccccc23)cs1	0.8	0.3	6.1	-43.2	i	-14.1
CCOc1ccc(-n2nnnc2SCC(=O)Nc2ccc(C(C)=O)cc2)cc1	/	/	7.5	-16.6	/	/
CC1CCCN(C(=O)CN2CCC(n3nnc4ccccc4c3=O)CC2)C1 (centres undefined)	/	/	2.3	11.1	/	/
CCC(C)(C)NC(=O)C(c1ccc(C)o1)N(C(=O)c1csnn1)c1cccc(Cl)c1 (centres undefined)	/	/	3.4	-1.2	/	/
O=C(CCl)NCCN1C(=O)S/C(=C\c2cccnc2)C1=O	-0.6	2.6	9.4	16.8	i	-14.4
FC(F)(F)c1nc2nc(Cl)c(Cl)nc2n1CCCN1CCOCC1	/	/	46.0*	6.8	/	/
Cc1cc(C)c2nc(-c3cccs3)cc(C(=O)N3CCOCC3)c2c1	/	/	9.4	-35.1	/	/
O=C1Nc2ccccc2C(=O)C1(Cl)Cc1ccccc1 (centres undefined)	-2.2	5.9	112.2*	-18.7	i	-19.0
Cc1nc2ccccc2n1CC(=O)N1CCC2(CC1)NC(=O)c1ccccc1O2	/	/	5.2	-30.6	/	/
Cc1cc(=O)oc2cc(OCC(=O)Nc3cccc(S(=O)(=O)N(C)C)c3)ccc12	9.6*	31.0*	8.2	-12.6	i	-0.6
COc1ccccc1CCCNC(=O)c1ccc2c(c1)NC(=O)C(C)(C)O2	/	/	11.8	-64.8	/	/
CCN1CCN(Cc2ccc(NC(=O)c3ccc(C)c(NC(=O)C(=O)c4c[nH]c5ccccc45)c3)cc2C(F)(F)F)CC1	/	59.0*	13.5	-10.4	i	-22.5
COCOc1cc(O)c(C(=O)/C=C/c2ccccc2)c(OCOC)c1	/	/	15.6	/	i	/
COc1cc(C(=O)N2C(c3cccnc3)=NC3CCCCC32)cc(OC)c1OC (centres undefined)	/	/	4.8	-11.5	/	/
CCCCN(C)C(=S)Nc1ccsc1C(=O)OC	2.1	45.1*	8.9	3.6	i	-24.3
SMILES	Wee1 stabilizer	p47phox inh	PGE2 EP2 inh	EP2 mod	HSV replic up	Furin inh
O=C(Nc1ccccc1N1CCCCC1)c1ncoc1-c1ccc(F)cc1	0.8	-17.9	8.6	63.4*	i	-11.5
COc1ccc(C2CC(C(F)(F)F)n3nc(C(=O)O)cc3N2)cc1OC (centres undefined)	-2.1	-11.8	6.3	61.6*	i	-17.9
Cc1oc(-c2ccccc2)nc1C(=O)Nc1nccs1	-4.1	-21.3	9.2	7.0	i	-9.5
CCOC(=O)c1sc2cccc(F)c2c1N	32.9*	-5.7	0.4	16.9	i	-14.0
COc1ccc2[nH]c(=O)c(CN(CCO)C(=S)Nc3ccc(C)cc3C)cc2c1	/	/	8.9	-33.0	/	/
C[C@@]12CC[C@@H]3[C@H](CCC4=CC(=O)CC[C@]43C)[C@H]1CC[C@H]2C(=O)COS(=O)(=O)c1ccc(Br)cc1	/	/	43.8*	17.4	/	/
Cc1cc2cc3c(cc2nc1SCC(=O)c1ccccc1F)OCCO3	/	/	19.1	72.2*	/	/
CN1C(=O)/C(=C\C(=O)c2cccs2)c2ccccc21	0.5	4.1	60.3*	-30.0	i	-18.5
CCn1cc(/C=N/NC(=O)COc2cccc3cccnc23)c2ccccc21	4.4	40.5*	6.5	-29.0	i	-13.6
COc1ccc(C2=C/C(=C/c3ccccc3)C(=O)O2)cc1OC	/	/	23.1	-120.5	/	/
COc1ccc(NC(=S)Nc2cnc3ccccc3c2)c(OC)c1	-1.2	-5.6	43.9*	-64.1	i	-22.2
C=CCOc1ccccc1NC(=O)c1cc2c([nH]c1=O)CCCCC2	/	/	6.8	-41.2	/	/
CCC(c1nnnn1CCc1ccccc1)N(Cc1cc2cccc(C)c2[nH]c1=O)C1CCCC1 (centres undefined)	/	/	9.2	-5.6	/	/
Cc1ccc2cc(CN(Cc3ccccc3)S(=O)(=O)c3ccc(Br)cc3)c(=O)[nH]c2c1	/	/	13.2	22.4	/	/
O=C(Nc1cc2nn(-c3ccccc3)nc2cc1Cl)c1ccco1	-0.2	-5.4	9.1	9.4	i	-16.4
Cc1ccc(C)c2[nH]c(=O)c(CN(C(=S)NCc3ccccc3)C3CCCCC3)cc12	/	/	23.2	63.9*	/	/
O=C(Nc1ccc2c(c1)OCO2)c1cncc(Br)c1	20.9*	5.2	6.1	17.0	i	-20.3
O=C(NC(=S)Nc1ccc(CN2CCOCC2)cc1)c1ccco1	10.4*	-5.1	14.0	-11.0	i	-16.5
c1cncc(CSc2nnc3c4ccccc4nc(C4CCCCC4)n23)c1	/	/	8.9	65.5*	/	/
Cc1cccc(NC(=O)c2c(-c3ccccc3)noc2C)n1	1.4	-0.4	43.5*	-54.7	i	-25.1
CNC(=S)Nc1cc(OC)c(NC(=O)c2ccco2)cc1OC	9.9*	0.0	3.0	-4.9	i	-2.5
O=c1c(O)c(-c2ccccc2)oc2ccccc12	/	/	112.1*	-22.1	/	/
O=C(O)c1ccc(Cl)c2c1C1C=CCC1C(c1ccccn1)N2 (centres undefined)	1.5	40.2*	10.2	7.5	i	-17.2
CCCCCCSc1nc2c(c(=O)[nH]c(=O)n2C)n1C	1.6	7.8	10.3	64.2*	i	-20.9
O=[N+]([O-])c1ccc(C2=Nn3c(nnc3-c3ccc(Cl)cc3)SC2)o1	/	/	73.3*	-31.3	/	/
CN1CCCC[C@@H]1CCN1c2ccccc2Sc2ccc(S(C)=O)cc21 (some centres undefined)	/	/	44.5*	13.2	/	/
CCOc1cc(C2/C(=C(/O)c3ccccc3)C(=O)C(=O)N2CC(=O)OC)ccc1O (centres undefined)	/	/	12.1	-5.7	/	/
Cc1cc(SCC(=O)N/N=C/c2ccc(O)c(O)c2)c(C)cc1Br	-2.8	-15.1	49.5*	-32.9	i	-17.3
Cc1ccc(NC(=O)C2CCN(S(=O)(=O)c3cnc[nH]3)CC2)nc1	-1.9	-11.4	12.3	3.6	i	-29.2
